# Test results published in PubChem BioAssay.
# Activity calls are given as the source filed them.
# Assays:
# [1] = system: Plasmodium falciparum Sir2 (PF13_0152, Sir2A); test: Plasmodium falciparum Sir2A binding compounds – biochemical, small-molecule microarray, 635 nm fluorescence, primary screen (AID 1098); conditions: fluorescence 635 nm, higher = more signal;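 note: score merges spot fluorescence intensity with its signal-to-noise ratio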
# [2] = probe aDKK1 binding to arrayed compounds – biochemical, biotinylated probe, 635/667 nm fluorescence, primary screen (AID 1099); conditions: small-molecule microarray, higher = more signal;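 note: score merges 667nm spot fluorescence with signal to noise across triplicate slides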
# [3] = probe aCHRDL2 binding to arrayed compounds – biochemical, biotinylated probe, 635/667 nm fluorescence, primary screen (AID 1100); conditions: small-molecule microarray, higher = more signal
# [4] = change in splice reporter luminescence, either direction, cell-based, HEK293, spliceosome inhibition project, primary screen (AID 1101); conditions: HEK293 splicing luciferase reporter, 24 h, higher = more signal, called active from +8 up or from −8 down;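 note: HEK293 cells carrying a splicing-competent luciferase reporter gene; test concentration not given here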
# [5] = target: Fibroblast growth factor 10 (Homo sapiens) (UniProt O15520); test: compounds binding fibroblast growth factor 10 – biochemical, small-molecule microarray, 635 nm fluorescence, primary screen (AID 1102); conditions: FGF10 binding, fluorescence 635 nm, higher = more signal
# [6] = system: glycogen synthase kinase-3 (GSK3A per assay name; protocol says GSK3B); test: compounds binding glycogen synthase kinase-3 – biochemical, small-molecule microarray, 635 nm fluorescence, GSK3A, primary screen (AID 1103); conditions: fluorescence 635 nm, higher = more signal; note: the record names both GSK3A and GSK3B
# [7] = target: Epidermal growth factor receptor (Homo sapiens) (UniProt P00533); test: compounds binding epidermal growth factor receptor – biochemical, small-molecule microarray, 635 nm fluorescence, primary screen (AID 1104); conditions: EGFR binding, higher = more signal;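 note: score merges 667 nm emission intensity with spot signal to noise over triplicate slides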
# [8] = target: Follistatin-related protein 3 (Homo sapiens) (UniProt O95633); test: compounds binding follistatin-related protein 3 – biochemical, small-molecule microarray, 635 nm fluorescence, primary screen (AID 1105); conditions: FSTL3 binding, higher = more signal;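 note: score merges emission near 667 nm and signal to noise per printed spot across three slides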
# [9] = target: Dickkopf-related protein 1 (Homo sapiens) (UniProt O94907); test: small molecules binding DKK1 protein – biochemical, small-molecule microarray, 635 nm fluorescence scan, primary screen (AID 1106); conditions: higher = more signal;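 note: score merges emission near 667 nm with signal to noise over three replicate slides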
# [10] = system: Inhibin beta A chain (activin A); test: small molecules binding activin A – biochemical, small-molecule microarray, 635 nm fluorescence scan, primary screen (AID 1107); conditions: INHBA, higher = more signal;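 note: mouse activin A protein probed at 4.33 µg/mL on printed slides; score merges bound-protein fluorescence near 667 nm with spot signal-to-noise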
# [11] = system: Human papillomavirus type 1a protein E7 (residues 44-93); test: small molecules binding HPV E7 44-93 – biochemical, small-molecule microarray, residues 44-93, 635 nm fluorescence, primary screen (AID 1108); conditions: fluorescence 635 nm, higher = more signal;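 note: E7 fragment applied at 1 µg/mL in TBST for 1 h at 4 C; score combines spot fluorescence with its signal to noise ratio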
# [12] = hepatitis C replication reporter changes, two-sided – Huh7 cells, luciferase reporter, HCV replication inhibitor project, primary screen (AID 1109); conditions: Huh7 HCV replicon luciferase reporter, 48 h; higher = more signal;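 note: huh7 hepatoma cells harbouring a luciferase neomycin HCV replicon reporter; luciferase luminescence as measure of HCV replicon replication; test concentration not given here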
# [13] = target: Left-right determination factor 2 (Homo sapiens) (UniProt O00292); test: small molecules binding LEFTY2 protein – biochemical, small-molecule microarray, 635 nm fluorescence scan, primary screen (AID 1110); conditions: higher = more signal
# [14] = target: Calmodulin-1 (Homo sapiens) (UniProt P0DP23); test: small molecules binding calmodulin-1 with EGTA – biochemical, small-molecule microarray, Cy5-labelled CALM1, profiling panel (AID 1111); conditions: Cy5-CALM1 binding fluorescence, higher = more signal;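 note: labelled calmodulin applied in Tris saline Tween buffer holding calcium plus EGTA and DTT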
# [15] = target: Calmodulin-1 (Homo sapiens) (UniProt P0DP23); test: small molecules binding Ca-loaded calmodulin-1 – biochemical, small-molecule microarray, Cy5-labelled CALM1, plus calcium, artefact control for SMM control-protein annotation, profiling panel (AID 1112); conditions: Cy5-CALM1 binding fluorescence, higher = more signal;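 note: score merges spot fluorescence with signal to noise from triplicate slides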
# [16] = probe aWnt5a binding to arrayed compounds – biochemical, biotinylated probe, 635/667 nm fluorescence, primary screen (AID 1113); conditions: small-molecule microarray, higher = more signal;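 note: score merges 667 nm fluorescence intensity with signal-to-noise per printed feature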
# [17] = probe aShh binding to arrayed compounds – biochemical, biotinylated probe, 635/667 nm fluorescence, primary screen (AID 1114); conditions: small-molecule microarray, higher = more signal;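 note: probe is biotin-labelled aShh protein from a stem cell growth factor screen; measures binding of labelled protein to compounds printed on the slide; score merges feature fluorescence at 667 nm with signal-to-noise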
# [18] = probe aNog binding to arrayed compounds – biochemical, biotinylated probe, 635/667 nm fluorescence, primary screen (AID 1115); conditions: small-molecule microarray, higher = more signal;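 note: probe is biotinylated aNog protein used at 0.15 µg/mL for 1 h at 4 C; z-score combines 667 nm fluorescence of each spot with its signal to noise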
# [19] = target: Torsin-1A-interacting protein 1 (Homo sapiens) (UniProt Q5JTV8); test: compound microarray binding of lysate hLAP1 – cell lysate, small-molecule microarray, COS7 lysate, 635/667 nm fluorescence, primary screen (AID 1116); conditions: 635 nm fluorescence, higher = more signal
# [20] = target: Alpha-bungarotoxin (Bungarus multicinctus) (UniProt P60615); test: compounds binding labelled alpha-BTX control protein – biochemical, small-molecule microarray, Alexa647 label, 635/667 nm fluorescence, artefact control for SMM control protein annotation, profiling panel (AID 1117); conditions: alpha-BTX-A647 binding fluorescence, higher = more signal
# Sequence of Alpha-bungarotoxin (Bungarus multicinctus) (P60615 whole entry, looked up): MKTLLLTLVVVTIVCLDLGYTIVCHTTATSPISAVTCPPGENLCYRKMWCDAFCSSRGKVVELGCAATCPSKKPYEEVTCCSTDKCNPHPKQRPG
# Sequence of Fibroblast growth factor 10 (Homo sapiens) (O15520 whole entry, looked up): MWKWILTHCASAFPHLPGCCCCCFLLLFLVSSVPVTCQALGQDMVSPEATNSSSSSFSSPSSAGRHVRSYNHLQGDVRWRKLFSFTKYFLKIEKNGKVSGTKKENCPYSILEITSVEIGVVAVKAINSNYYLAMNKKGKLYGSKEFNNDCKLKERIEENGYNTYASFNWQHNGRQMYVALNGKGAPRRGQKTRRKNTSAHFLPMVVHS
# Sequence of Left-right determination factor 2 (Homo sapiens) (O00292 whole entry, looked up): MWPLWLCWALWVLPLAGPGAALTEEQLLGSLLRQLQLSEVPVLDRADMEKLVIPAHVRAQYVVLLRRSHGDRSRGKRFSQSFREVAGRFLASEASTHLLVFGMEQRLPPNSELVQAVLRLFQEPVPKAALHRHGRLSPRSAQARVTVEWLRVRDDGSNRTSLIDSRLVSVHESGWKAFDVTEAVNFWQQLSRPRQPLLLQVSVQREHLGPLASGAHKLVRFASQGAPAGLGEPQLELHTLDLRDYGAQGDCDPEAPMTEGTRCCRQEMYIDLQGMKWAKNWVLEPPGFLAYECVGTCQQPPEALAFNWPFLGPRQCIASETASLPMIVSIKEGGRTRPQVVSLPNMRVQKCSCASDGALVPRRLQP
# Sequence of Follistatin-related protein 3 (Homo sapiens) (O95633 whole entry, looked up): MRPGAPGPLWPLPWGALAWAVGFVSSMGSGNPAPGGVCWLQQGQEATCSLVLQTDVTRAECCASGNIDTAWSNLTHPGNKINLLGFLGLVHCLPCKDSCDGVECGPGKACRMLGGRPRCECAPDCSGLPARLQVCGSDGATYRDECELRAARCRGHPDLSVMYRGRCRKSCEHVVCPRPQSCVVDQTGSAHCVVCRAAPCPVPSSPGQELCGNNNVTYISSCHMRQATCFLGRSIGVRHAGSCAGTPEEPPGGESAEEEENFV
# Sequence of Epidermal growth factor receptor (Homo sapiens) (P00533 whole entry, looked up): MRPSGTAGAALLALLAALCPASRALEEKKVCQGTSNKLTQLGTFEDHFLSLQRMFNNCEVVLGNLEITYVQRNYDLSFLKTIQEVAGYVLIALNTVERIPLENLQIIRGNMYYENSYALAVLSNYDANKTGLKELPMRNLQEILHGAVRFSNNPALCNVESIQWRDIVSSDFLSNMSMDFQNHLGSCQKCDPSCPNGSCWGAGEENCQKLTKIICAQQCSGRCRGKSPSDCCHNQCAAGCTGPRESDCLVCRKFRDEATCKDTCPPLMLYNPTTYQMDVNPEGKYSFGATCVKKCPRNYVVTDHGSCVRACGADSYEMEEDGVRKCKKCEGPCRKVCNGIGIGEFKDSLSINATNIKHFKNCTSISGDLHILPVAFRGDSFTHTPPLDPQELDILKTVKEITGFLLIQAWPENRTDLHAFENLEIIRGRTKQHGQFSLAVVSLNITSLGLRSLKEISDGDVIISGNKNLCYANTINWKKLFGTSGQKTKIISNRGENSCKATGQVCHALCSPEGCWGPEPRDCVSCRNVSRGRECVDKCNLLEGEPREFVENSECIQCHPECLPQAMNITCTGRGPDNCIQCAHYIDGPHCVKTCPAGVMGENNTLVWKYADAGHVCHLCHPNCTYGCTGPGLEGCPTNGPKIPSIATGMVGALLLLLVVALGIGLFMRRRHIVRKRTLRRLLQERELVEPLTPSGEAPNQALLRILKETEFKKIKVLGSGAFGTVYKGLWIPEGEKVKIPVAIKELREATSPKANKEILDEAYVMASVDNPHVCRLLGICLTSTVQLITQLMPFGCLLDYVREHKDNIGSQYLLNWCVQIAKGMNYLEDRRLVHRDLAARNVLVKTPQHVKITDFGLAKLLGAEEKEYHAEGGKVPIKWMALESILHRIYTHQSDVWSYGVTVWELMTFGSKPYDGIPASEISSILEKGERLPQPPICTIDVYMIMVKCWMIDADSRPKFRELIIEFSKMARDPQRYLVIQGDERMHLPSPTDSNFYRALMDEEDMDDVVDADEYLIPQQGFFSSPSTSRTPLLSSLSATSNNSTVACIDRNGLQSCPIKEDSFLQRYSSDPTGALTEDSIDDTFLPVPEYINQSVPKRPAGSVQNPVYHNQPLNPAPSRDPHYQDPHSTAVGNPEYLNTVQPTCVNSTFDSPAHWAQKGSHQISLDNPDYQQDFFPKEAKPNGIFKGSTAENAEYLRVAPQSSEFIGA
# Sequence of Dickkopf-related protein 1 (Homo sapiens) (O94907 whole entry, looked up): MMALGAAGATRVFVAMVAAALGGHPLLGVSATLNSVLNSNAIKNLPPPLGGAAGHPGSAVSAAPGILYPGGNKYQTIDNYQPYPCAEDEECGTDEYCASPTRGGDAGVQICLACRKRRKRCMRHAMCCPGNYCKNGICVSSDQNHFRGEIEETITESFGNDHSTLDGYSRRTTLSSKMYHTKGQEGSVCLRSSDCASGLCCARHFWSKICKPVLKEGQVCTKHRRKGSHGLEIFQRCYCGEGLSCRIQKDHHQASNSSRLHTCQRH
# Sequence of Torsin-1A-interacting protein 1 (Homo sapiens) (Q5JTV8 whole entry, looked up): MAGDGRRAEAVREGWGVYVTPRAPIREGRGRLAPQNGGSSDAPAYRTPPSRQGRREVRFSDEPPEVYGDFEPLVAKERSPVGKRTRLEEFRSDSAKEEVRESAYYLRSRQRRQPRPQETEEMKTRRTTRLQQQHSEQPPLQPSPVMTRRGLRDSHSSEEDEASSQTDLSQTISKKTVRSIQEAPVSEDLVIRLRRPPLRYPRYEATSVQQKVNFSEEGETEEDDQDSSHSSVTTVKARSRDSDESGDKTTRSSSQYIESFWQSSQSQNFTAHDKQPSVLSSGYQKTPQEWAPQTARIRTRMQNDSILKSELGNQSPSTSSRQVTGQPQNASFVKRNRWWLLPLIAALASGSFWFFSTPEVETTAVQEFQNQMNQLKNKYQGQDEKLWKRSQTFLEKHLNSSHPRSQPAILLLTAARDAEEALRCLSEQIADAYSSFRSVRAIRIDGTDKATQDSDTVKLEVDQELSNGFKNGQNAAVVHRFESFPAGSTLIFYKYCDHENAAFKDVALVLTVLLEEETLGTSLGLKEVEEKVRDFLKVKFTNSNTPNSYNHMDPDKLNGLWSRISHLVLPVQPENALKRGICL
Compound,composite z-score [1],composite z-score [2],composite z-score [3],z-score [4],composite z-score [5],composite z-score [6],composite z-score [7],composite z-score [8],composite z-score [9],composite z-score [10],composite z-score [11],z-score [12],composite z-score [13],composite z-score [14],composite z-score [15],composite z-score [16],composite z-score [17],composite z-score [18],composite z-score [19],composite z-score [20]
COC(=O)C(CC#Cc1ccc2c(c1)[C@]1(C(=O)N2)[C@H](C(=O)N2CCCCCCC2)[C@H]2C(=O)O[C@H](c3ccccc3)[C@H](c3ccccc3)N2[C@@H]1c1ccc(O)cc1)C(=O)OC,0.465,-0.2,0.269,-0.751 (inactive),-1.05,-1.63,-0.887,-0.635,-0.785,0.16,-1.26,-0.789,-0.537,-0.433,-0.236,-0.125,-0.0769,-0.411,-0.723,-0.715
CCN1C(C)=C(C(=O)OC)[C@@H](c2ccccc2)N2C(=O)[C@@]3(C(=O)OC)O[C@@]12[C@@H]1C(=O)N(c2ccccc2)C(=O)[C@@H]13,0.286,0.0355,-0.253,-1.66 (inactive),1,0.85,0.472,1.24,0.4,-0.545,0.121,-0.181,0.341,-0.173,-0.525,-0.0758,0.0893,0.221,0.905,0.38
CO[C@H]1O[C@H](CO)[C@@H](OC(=O)Nc2ccc3c(c2)OCO3)[C@H](OC(=O)Nc2ccccc2)[C@@H]1OC(=O)Nc1ccccc1,0.966,0.0085,0.0249,-0.788 (inactive),1.46,1.16,-0.228,0.479,-0.0463,-0.0204,1.45,-1.69,-0.0553,1.01,-0.677,0.129,0.0796,0.953,0.949,0.902
O=C1OCCC/C=C\[C@H]2OC34C=CCN(CCN5CCOCC5)C(=O)[C@H]3N(CCCCCO)C(=O)[C@@H]4C12 (stereo not given in full),1.52,-0.413,-0.0252,-0.755 (inactive),-0.81,-0.188,-1.33,-0.762,-0.333,0.966,-0.827,-0.953,-1.37,-0.725,-1.26,-0.226,-0.147,-0.356,-0.849,-0.918
N#Cc1ccc(NN2C(C(O)CCc3ccccc3)C=CC3C(=O)N(c4ccccc4)C(=O)C32)cc1 (stereo not given),0.712,1.18,1.11,-0.474 (inactive),0.25,0.767,-0.164,0.228,0.0048,1.02,-0.317,-0.123,-0.111,1.59,0.0484,0.0785,0.108,-0.428,2.95,0.969
C=CC[C@]1(C(=O)O)N=C(c2ccc(OCCCO)cc2)O[C@H]1c1ccccc1N=[N+]=[N-],1.75,0.623,1.05,-0.627 (inactive),-0.103,-0.335,-0.18,-0.214,-0.651,1.43,-0.914,1.65,-0.753,1.74,0.768,0.055,-0.0243,-0.0069,1.45,0.0298
